{"source": "PubChem BioAssay AID602229", "about": "(The Scripps Research Institute Molecular Screening Center, 2012)", "note": "Out of some 360,000 compounds screened, about 1,300 (0.36%) were called active.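 The calls were made as follows: active = inhibition above the mean of all tested compounds plus 3 SD (cut at about 70% in these data); inactive = the rest.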 The sample as a whole holds a higher share of actives than the screen did."}
{"target": "Photoreceptor-specific nuclear receptor (Homo sapiens) (UniProt Q9Y5X4)", "sequence (Q9Y5X4 whole entry, looked up, the tested form may be a part)": "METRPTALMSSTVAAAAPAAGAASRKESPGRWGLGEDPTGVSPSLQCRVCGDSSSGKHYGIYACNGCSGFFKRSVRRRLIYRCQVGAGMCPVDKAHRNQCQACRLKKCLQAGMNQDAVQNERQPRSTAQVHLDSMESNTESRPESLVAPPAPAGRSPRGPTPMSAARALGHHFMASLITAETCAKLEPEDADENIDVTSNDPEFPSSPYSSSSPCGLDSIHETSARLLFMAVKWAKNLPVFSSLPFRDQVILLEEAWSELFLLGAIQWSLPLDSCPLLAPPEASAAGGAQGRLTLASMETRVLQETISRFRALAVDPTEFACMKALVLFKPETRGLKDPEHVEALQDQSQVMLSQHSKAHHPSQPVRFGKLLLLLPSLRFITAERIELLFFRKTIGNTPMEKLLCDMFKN", "experiment": "NR2E3 agonists in two-hybrid cells, primary screen, cell-based, luminescence, CHO-S, Gal4-NCOR/VP16-NR2E3 (AID 602229);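 also: 0% = DMSO with NR2E3 transfected cells and 100% = cells lacking NR2E3 construct; higher means lower luciferase signal from less NR2E3 corepressor binding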", "settings": "luciferase, at 3.98 µM, stronger effect = higher value"}
{"compound": "CCC(C)(O)C(=O)OC1C(=O)OC2CC3C(C)=CC(=O)C(O)C3(C)C3C4(O)OCC23C1C(C)C4O", "note": "(stereo not given)", "inhibition": "99% (active)"}
{"compound": "CNC(=O)N(C)c1nnc(C(C)(C)C)s1", "inhibition": "-10.2% (inactive)"}
{"compound": "Cc1nn(-c2ccccc2)c(C)c1NC(=O)COC(=O)Cc1ccccc1", "inhibition": "8.66% (inactive)"}
{"compound": "COc1ccc(Br)cc1CNCCc1cccc(Cl)c1", "inhibition": "24.3% (inactive)"}
{"compound": "Nc1ccc(Cc2ccc(N)c(Cl)c2)cc1Cl", "inhibition": "-10.5% (inactive)"}
{"compound": "CC(=NCC1CCCO1)c1c(O)n(-c2ccccc2)c(=O)[nH]c1=O", "note": "(stereo not given)", "inhibition": "0.24% (inactive)"}
{"compound": "CCCCCCCCCCCCn1ccc(=N)cc1", "inhibition": "94% (active)"}
{"compound": "CC(C)CN1Cc2cc(N3CCCCC3)ccc2-n2nncc2C1", "inhibition": "3.03% (inactive)"}
{"compound": "Cn1c(O)c(C(=Nc2ccc(F)cc2)c2ccccc2)c(=O)n(C)c1=O", "inhibition": "-24.4% (inactive)"}
{"compound": "COC(=O)N(c1ccc(OC)cc1)P1(=S)OCCC(C)O1", "note": "(stereo not given)", "inhibition": "-15.4% (inactive)"}
{"compound": "CC(=O)OC1C2(CC3N4C(=O)C5(CO)SSC4(CC31O)C(=O)N5C)OC(C)C(C)(C)C2=O", "note": "(stereo not given)", "inhibition": "99.4% (active)"}
{"compound": "CN(C)P(=S)(Nc1ccccc1)C(Cl)(Cl)Cl", "note": "(stereo not given)", "inhibition": "5.18% (inactive)"}
{"compound": "COC(=O)C1=C(c2ccc(F)cc2OCc2ccccc2)C[C@@H]2CC[C@H]1N2C(=O)NCc1ccc(C(C)(C)C)cc1", "inhibition": "8.82% (inactive)"}
{"compound": "CCC(=O)OC(Cc1ccccc1)(c1ccccc1)C(C)CN(C)C", "note": "(stereo not given)", "inhibition": "-18.8% (inactive)"}
{"compound": "COc1cccc(-c2nc3ccc(N4CCN(C)CC4)cc3[nH]2)c1", "inhibition": "-20.1% (inactive)"}
